Source: PubChem
Hits are enriched below; roughly 6.7% of the tested compounds scored in any of these assays.
MCF10A rerep: DNA re-replication induction in MCF 10a cells; MCF 10A DNA re-replication, Hoechst nuclear intensity, 48 h; Potency, µM (top dose mostly 46.1 µM), for inactives: at the highest dose activity, positive = re-replication, hits mostly activators; 2.9% of 350,000 active; AID 624296; also: % of control where 0% means no effect; nearly all actives have a fitted effect of over 50% in size
PINK1 modulator: modulators of PINK1 expression; PINK1 immunofluorescence, high-content cytometry, 24 h; Potency, µM (series often up to 76.6 µM), for the others: at the top dose activation (PINK1 increase), hits mostly activators; 0.2% of 410,000 active; AID 624263; active = well fitted activation curve with a large enough effect; inconclusive = small, poorly fitted or top-dose-only effect; cell line not stated here; also: % of control where 0% means no effect; nearly all actives have a fitted effect of over 65% in size
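Fluorescence from anti-PINK1 antibody, together with nuclear and cell stains, was scanned on a laser-scanning cytometer. Before staining, stable-line cells were incubated 24 hours with compounds at 5 concentrations; primary antibody 12 h at 10 degrees C.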
KB-3-1 cytotox: kills parental KB-3-1 adenocarcinoma cells; KB-3-1 viability, CellTiter-Glo ATP luminescence, 72 h; Potency, µM (doses to about 46.1 µM), usual class: cytotoxic; 1.4% of 400,000 active; also: % is scaled to controls: 0 for no effect and ±100 for the full control effect; nearly all actives have a fitted effect of over 60% in size
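Cytotoxicity measured as CellTiter-Glo luminescence after 72 h at 37 C. Compound titrations were pinned onto drug-naive KB-3-1 parental adenocarcinoma cells grown in DMEM with 10% FBS, and normalized data fitted to concentration-response curves.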
KB-V1 cytotox: kills drug-selected multidrug resistant KB-V1 cells; KB-V1 MDR cells viability, CellTiter-Glo, 72 h; Potency, µM (series often up to 46.1 µM), actives largely listed as cytotoxic; 3.4% of 400,000 active; AID 1347076; also: % is scaled to controls: 0 for no effect and ±100 for the full control effect; nearly all actives have a fitted effect of over 60% in size
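Cells of the MDR subline KB-V1 are plated, dosed with compound at multiple concentrations, and incubated 72 h at 37 degrees C; CellTiter-Glo is then added and luminescence read after 10 min.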
SW480 rerep: DNA re-replication induction in SW480 cells; Potency, µM (series often up to 46.1 µM), for inactives: top-dose re-replication activation, most hits filed as activators; AID 624297; 1.8% of 340,000 active; SW480 DNA re-replication, Hoechst DNA content imaging, 48 h; also: % of control where 0% means no effect; nearly all actives have a fitted effect of over 55% in size
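Compounds, transferred as 23 nL by pin tool, were incubated with cells for 48 hr; DNA content per nucleus was then quantified by Hoechst staining and fluorescence plate imaging.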
Active calls of the source: *; i = inactive; ? = inconclusive; / = not tested or not shown; ! = not active in a repeat; [ ] = another dose, or the depositor's remark. Unless noted, calls follow the shape of the dose curve; as a rule, active = well fitted curve in the direction sought with a large enough effect; inconclusive = small, poorly fitted or top-dose-only effect, or another doubt; inactive = no such curve, though single readings can be large; an effect the other way counts as inactive or inconclusive. Potency is read from the fitted curve at half-maximal effect.

SMILES	MCF10A rerep	PINK1 modulator	KB-3-1 cytotox	KB-V1 cytotox	SW480 rerep
COC(=O)c1c(NC(=O)Cc2cccs2)sc(C(=O)N2CCCCC2)c1C	9%	-1%[38.3 µM]	i	16µM*	-2%
CCc1cccc(C)c1NC(=S)NCC1CCN(c2ccc(OC)cc2)C1 (centres undefined)	24%	?	i	i	?
Cn1nc(C(C)(C)C)cc1C(=O)NCc1ccc(N2CCCC2=O)cc1	1%	2%[38.3 µM]	0.65µM*	0.58µM*	13%
O=C(C[n+]1ccccc1Cl)c1ccc(Br)cc1	/	/	i	i	/
CCCc1nc(-c2cc3ccc(C)cc3[nH]c2=O)no1	-1%	-7%[38.3 µM]	i	12µM*	3%
Cc1c(NS(=O)(=O)c2ccccc2)cc(C(C)C)c(O)c1S(=O)(=O)c1ccc(Cl)cc1	/	7%	i	i	/
Cc1ccc(Oc2nc3c(c(=O)n(Cc4ccccc4F)c(=O)n3C)n2C)cc1	2%	1%[38.3 µM]	i	12µM*	-7%
O=C(NCC1CCCO1)C1CC(=O)N(c2ccc(Cl)cc2)C1 (centres undefined)	-18%	5%	i	i	-25%
CCOc1ccc(NC(=O)c2sc3nc(N4CCOCC4)c4c(c3c2N)CC(C)(C)OC4)cc1	9%	7%	7.3µM*	i	7%
COc1ccc(C2c3c(-c4ccccc4O)n[nH]c3C(=O)N2Cc2ccco2)cc1OC (centres undefined)	11%	4%	i	i	-3%
CCOC(=O)N1CCN(S(=O)(=O)c2ccc(C(=O)NNc3nc4c(C)cc(C)cc4s3)cc2)CC1	?	-1%	?	?	5.8µM*
Nc1[nH]c(C(=O)c2ccccc2)c(-c2ccccc2Cl)c1C(=O)c1ccccc1	/	7%	i	i	/
c1ccc(CNc2nc(CN3CCOCC3)nc3scc(-c4ccccc4)c23)cc1	-8%	3%	i	i	-13%
CC(=O)c1ccc(OCc2ccc(C(=O)c3ccccc3)cc2)cc1	13%	2%	15µM*	16µM*	-14%
COc1ccc(OC)c2[nH]c(=O)c(CCNS(=O)(=O)c3ccccc3)cc12	-9%	0%	i	16µM*	-5%
Cc1nn(-c2ccccc2)c(OC(=O)c2ccccc2)c1S(=O)(=O)c1ccccc1	/	2%	i	i	/
O=C(Nc1ncccn1)C1c2ccccc2Oc2ccccc21	2%	-2%	i	?	6%
Nc1cc(=O)[nH]c(SCCSc2ccc(F)cc2)n1	13%	-2%	?	?	-2%
COC(=O)c1ccc(CNCC(=O)Nc2ccc(C(=O)OC)cc2)cc1	16µM*	2%	i	i	2%
COc1ccc(-c2nc(N3CCCCCC3)sc2C(=O)c2ccccc2)cc1	15µM*	1%	i	i	6%
CCCCCCNC(=O)O[C@H]1Cn2c(=O)ccc(=O)n2[C@@H]2CN(S(=O)(=O)c3ccc(C)cc3)C[C@]12O	/	-1%	16µM*	i	/
Nc1ccccc1C(=O)NCCCN1CCN(c2cccc(Cl)c2)CC1	?	2%	?	i	1%
CN1C/C(=C/c2ccsc2)C(=O)/C(=C/c2ccsc2)C1	18µM*	6%	?	?	3.3µM*
CC1CCCCC1NC(=O)/C(C#N)=C/c1ccccc1F (centres undefined)	15µM*	-4%	i	i	?
COc1cccc(NC(=O)CN(C)C(=O)c2cccnc2Nc2cccc(C(F)(F)F)c2)c1	21µM*	3%	?	?	?
SMILES	MCF10A rerep	PINK1 modulator	KB-3-1 cytotox	KB-V1 cytotox	SW480 rerep
Cc1cccc(NC(=O)c2cc3c(=O)n4ccccc4nc3n2C)c1C	/	14%	/	/	/
O=S(=O)(c1ccccc1)c1ncc(C(F)(F)F)cc1O	-12%	2%	i	i	-18%
Cc1ccc(CNc2nc(CN3CCCCC3c3cccnc3)nc3ccccc23)o1 (centres undefined)	/	0%	/	/	/
CCOC(=O)c1nn(-c2ccc(Cl)cc2C)ccc1=O	3%	-1%	i	?	?
CCCNC(=O)COC(=O)c1ccccc1C(=O)c1ccc(Cl)c([N+](=O)[O-])c1	?	-1%	?	i	6.5µM*
Cc1cc(C)c(NS(=O)(=O)c2ccc(-c3cnc(C4CC4)o3)cc2)c(C)c1	/	3%	0.46µM*	2.1µM*	/
COc1ccc(O)c(CN2CCC3(CC2)c2ccccc2[C@@H](NC(=O)c2cccc(F)c2)[C@@H]3OC)c1	/	0%	/	/	/
Cc1cc(C(=O)COC(=O)c2ccc(N)c([N+](=O)[O-])c2)c(C)n1-c1ccc2c(c1)OCO2	2%	-1%	?	?	0%
CC(C)(C)[C@H]1COC(=O)[C@H](NC(=O)OCC2c3ccccc3-c3ccccc32)C/C=C\C[C@@H](CC(=O)N(CCO)Cc2ccccc2)C(=O)N1	?	0%	i	i	12%
CN(C)/C=C1/OC(=O)C(C#N)=C1c1ccc(Cl)cc1	18µM*	0%	i	i	?
O=C1C(=O)c2c(ccc3ccccc23)-c2ccccc21	1.8µM*	0%	4.1µM*	4.1µM*	9.2µM*
COc1ccc(NC(=O)/C(=C\c2ccco2)NC(=O)c2ccco2)cc1	-28%	2%	i	i	-22%
COCCNCCCOc1ccc(C(C)(C)c2ccccc2)cc1	21µM*	20%	i	?	2%
COc1cc2nc(NC(=O)c3ccc(S(=O)(=O)N4CCc5ccccc54)cc3)sc2cc1OC	/	-4%	?	7.3µM*	/
COc1ccc(C(=O)NCCS(=O)(=O)NCc2ccccc2)cc1	4%	-3%	i	i	-112%
COc1ccc(/C=C/C(=O)c2ccncc2)c2ccccc12	12µM*	-3%	i	i	?
O=C(Nc1cccnc1Cl)c1cc2c(s1)-c1ccccc1OC2	18µM*	10%	i	i	134%
Cc1nc(N2CCCC2)c2c(C(=O)Nc3ccc(Br)cc3F)c(C)oc2n1	/	0%	/	/	/
O=C(Cc1ccc(Cl)cc1)Nc1cccnc1Cl	/	1%	i	i	/
CC(C)NC(=O)NC(=O)COc1ccc(Br)cc1Br	23µM*	4%	i	?	12%
CCOC(=O)c1cc2c(ccn2-c2ccc(F)cc2)n1CC(=O)N1CCN(C(=O)c2ccco2)CC1	-2%	5%	i	?	-1%[9.22 µM]
O=C1CC(c2ccccc2)c2c(n3ncnc3[nH]c2=O)N1 (centres undefined)	/	1%	i	?	/
COC(=O)CNC(=O)C(C)(C)Oc1ccc(Cl)cc1	-12%	1%	i	i	-7%
CC(C)c1cc(Br)ccc1OCCCN1C(=O)NC(C)(C)C1=O	17%	-1%	?	13µM*	11%
COc1ccc(-n2ccnc(NCc3ccc(C)cc3)c2=O)cc1OC	/	0%	i	i	/
O=C(NCC1CCCO1)c1cccc(S(=O)(=O)N2CCOCC2)c1 (centres undefined)	0%	1%	/	/	0%
COc1cc(C(=O)OCC#N)ccc1OCc1c(C)noc1C	4.1µM*	8%	?	?	10µM*
